Test results from the supplement of paper PMC9262897, “Low-cost anti-mycobacterial drug discovery using engineered E. coli” (Nature Communications, 2022).
Where a name gives a salt, the structure may show the parent alone. ± gives the standard deviation of the averaged measurements.

Test system: E. coli TESEC Mtb DapB
Assay: growth (OD600 after 10 h); higher = more growth (less inhibition)
Conditions: arabinose induction (level): High; compound 0.1 mM; raw OD600 reference: median of DMSO wells […], cell-free background 0.041
Experimental: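 TESEC E. coli strains in which the native enzyme is deleted and replaced by arabinose-inducible Mtb Asd, DapB, CysH or TrpD, each grown in its selective medium. Strains were screened against the Prestwick library at 0.1 mM and 1% DMSO in 384-well format at low and high arabinose induction. Growth is read as OD600 after 10 h in triplicate.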

SMILES | growth
CC(=O)OCC1=C(C(=O)O)N2C(=O)[C@@H](N)[C@H]2SC1 [Cephalosporanic acid, 7-amino] | 0.187 ± 0.014
CC(=O)[C@H]1CC[C@H]2[C@@H]3CC[C@H]4C[C@H](O)CC[C@]4(C)[C@H]3C(=O)C[C@]12C [Alfaxalone] | 0.155 ± 0.031
CC(C)C[C@H](CN)CC(=O)O [Pregabalin] | 0.201 ± 0.0072
CCC1(c2ccc(N)cc2)CCC(=O)NC1=O (stereo not given) [Glutethimide, para-amino] | 0.189 ± 0.0071
CCC(=O)O[C@H]1CC[C@H]2[C@@H]3CCC4=CC(=O)CC[C@]4(C)[C@H]3CC[C@]12C [Testosterone propionate] | 0.214 ± 0.0086
COc1cc2c(cc1OC)C(C)NCC2 (stereo not given) | 0.212 ± 0.013
COc1ccc(CCN2CCC(Nc3nc4ccccc4n3Cc3ccc(F)cc3)CC2)cc1 [Astemizole] | 0.04653 ± 0.00032
CC(C)c1c(CN(C)C(C)Cc2ccccc2)n(C)n(-c2ccccc2)c1=O (stereo not given) [Famprofazone] | 0.202 ± 0.0043
NC(=O)OCCCc1ccccc1 [Phenprobamate] | 0.197 ± 0.023
O=C(CCCN1CCC(n2c(=O)[nH]c3ccccc32)CC1)c1ccc(F)cc1 [Benperidol] | 0.187 ± 0.026
OC(c1ccccc1)(c1ccccc1)C1CCNCC1 [Azacyclonol] | 0.185 ± 0.013
CC(=O)O[C@H]1C[C@@H]2CC[C@@H]3[C@H](CC[C@@]4(C)[C@H]3C[C@H]([N+]3(C)CCCCC3)[C@@H]4OC(C)=O)[C@@]2(C)C[C@@H]1[N+]1(C)CCCCC1 [Pancuronium bromide] | 0.191 ± 0.026
CCCN1C[C@H](CSC)C[C@@H]2c3cccc4[nH]cc(c34)C[C@H]21 [Pergolide mesylate] | 0.2 ± 0.027
Clc1ccc(C(OCCN2CCCCC2)c2ccccc2)cc1 (stereo not given) [Cloperastine hydrochloride] | 0.146 ± 0.012
CC(C)N(CCC(C(N)=O)(c1ccccc1)c1ccccn1)C(C)C (stereo not given) [Disopyramide] | 0.175 ± 0.0095
CCCCCC[C@H]1C(=O)O[C@H](C)[C@H](NC(=O)c2cccc(NC=O)c2O)C(=O)O[C@@H](C)[C@@H]1OC(=O)CC(C)C [Antimycin A] | 0.15 ± 0.018
CC(=O)NC1CCSC1=O (racemic) [N-Acetyl-DL-homocysteine Thiolactone] | 0.226 ± 0.0088
CC1C=CC=CCCC=CC=CC=CC=CC(OC2OC(C)C(O)C(N)C2O)CC2OC(O)(CC(O)C(O)CCC(O)CC(O)CC(O)CC(=O)OC(C)C(C)C1O)CC(O)C2C(=O)O (stereo not given) [Nystatine] | 0.295 ± 0.013
O=[N+]([O-])O[C@@H]1CO[C@H]2[C@@H]1OC[C@@H]2O [Isosorbide mononitrate] | 0.176 ± 0.0055
CC(C)CC(N(C)C)C1(c2ccc(Cl)cc2)CCC1 (stereo not given) [Sibutramine HCl] | 0.161 ± 0.014

Same assay, conditions: arabinose induction (level): Low; compound 0.1 mM; raw OD600 reference: median of DMSO wells 0.227, cell-free background 0.041

SMILES | growth
CC(=O)OCC1=C(C(=O)O)N2C(=O)[C@@H](N)[C@H]2SC1 [Cephalosporanic acid, 7-amino] | 0.215 ± 0.0044
CC(=O)[C@H]1CC[C@H]2[C@@H]3CC[C@H]4C[C@H](O)CC[C@]4(C)[C@H]3C(=O)C[C@]12C [Alfaxalone] | 0.203 ± 0.028
CC(C)C[C@H](CN)CC(=O)O [Pregabalin] | 0.231 ± 0.07
CCC1(c2ccc(N)cc2)CCC(=O)NC1=O (stereo not given) [Glutethimide, para-amino] | 0.226 ± 0.041
CCC(=O)O[C@H]1CC[C@H]2[C@@H]3CCC4=CC(=O)CC[C@]4(C)[C@H]3CC[C@]12C [Testosterone propionate] | 0.189 ± 0.002
COc1cc2c(cc1OC)C(C)NCC2 (stereo not given) | 0.232 ± 0.0067
COc1ccc(CCN2CCC(Nc3nc4ccccc4n3Cc3ccc(F)cc3)CC2)cc1 [Astemizole] | 0.0845 ± 0.059
CC(C)c1c(CN(C)C(C)Cc2ccccc2)n(C)n(-c2ccccc2)c1=O (stereo not given) [Famprofazone] | 0.236 ± 0.04
NC(=O)OCCCc1ccccc1 [Phenprobamate] | 0.215 ± 0.024
O=C(CCCN1CCC(n2c(=O)[nH]c3ccccc32)CC1)c1ccc(F)cc1 [Benperidol] | 0.21 ± 0.0039
OC(c1ccccc1)(c1ccccc1)C1CCNCC1 [Azacyclonol] | 0.213 ± 0.036
CC(=O)O[C@H]1C[C@@H]2CC[C@@H]3[C@H](CC[C@@]4(C)[C@H]3C[C@H]([N+]3(C)CCCCC3)[C@@H]4OC(C)=O)[C@@]2(C)C[C@@H]1[N+]1(C)CCCCC1 [Pancuronium bromide] | 0.203 ± 0.055
CCCN1C[C@H](CSC)C[C@@H]2c3cccc4[nH]cc(c34)C[C@H]21 [Pergolide mesylate] | 0.234 ± 0.049
Clc1ccc(C(OCCN2CCCCC2)c2ccccc2)cc1 (stereo not given) [Cloperastine hydrochloride] | 0.163 ± 0.0059
CC(C)N(CCC(C(N)=O)(c1ccccc1)c1ccccn1)C(C)C (stereo not given) [Disopyramide] | 0.195 ± 0.02
CCCCCC[C@H]1C(=O)O[C@H](C)[C@H](NC(=O)c2cccc(NC=O)c2O)C(=O)O[C@@H](C)[C@@H]1OC(=O)CC(C)C [Antimycin A] | 0.278 ± 0.058
CC(=O)NC1CCSC1=O (racemic) [N-Acetyl-DL-homocysteine Thiolactone] | 0.242 ± 0.019
CC1C=CC=CCCC=CC=CC=CC=CC(OC2OC(C)C(O)C(N)C2O)CC2OC(O)(CC(O)C(O)CCC(O)CC(O)CC(O)CC(=O)OC(C)C(C)C1O)CC(O)C2C(=O)O (stereo not given) [Nystatine] | 0.269 ± 0.051
O=[N+]([O-])O[C@@H]1CO[C@H]2[C@@H]1OC[C@@H]2O [Isosorbide mononitrate] | 0.216 ± 0.03
CC(C)CC(N(C)C)C1(c2ccc(Cl)cc2)CCC1 (stereo not given) [Sibutramine HCl] | 0.185 ± 0.012
